According to PubChem BioAssay (NCATS):
Results filed as inconclusive are left out. Entries that show only a call come without a potency. Values without a mark were called inactive. The source made the active and inactive calls. Calls follow the shape of the dose curve; as a rule, active = well fitted inhibition curve with a large enough effect; inconclusive = small, poorly fitted or top-dose-only effect; inactive = flat fitted curve, though single readings scatter.

system: Zika virus NS2B-NS3 protease; assay: Primary screen GU AMC qHTS for Zika virus inhibitors (AID 1347154); settings: Zika NS2B-NS3 unlinked protease, AMC fluorogenic substrate; series mostly up to 54.1 µM; also: nearly all actives have a fitted effect of over 70% in size
How it was run: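 Fluorogenic AMC-substrate cleavage by noncovalent NS2B-NS3 protease complex (25 nM, pH 8.0 Tris buffer with Tween 20) followed for 15 minutes at room temperature (~20% conversion). Percent inhibition from ex340/em450 signal change, fitted by 4-parameter Hill equation.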

`NCCNCCNCCNCCN` was tested. Which activity change, negative = inhibition did it give?
Its activity change, negative = inhibition is -0.671% [at 6.83 µM].

Which Potency does the source give for `Cc1cc2c(cc1S(N)(=O)=O)S(=O)(=O)CCC2` here?
The Potency was “inactive”.

`O=C(O)[C@@H]1CSCN1` was tested. Which Potency did it give?
Its Potency is “inactive”.

For `Cc1cc(O)cc2c1O[C@](C)(CCC[C@H](C)CCC[C@H](C)CCCC(C)C)CC2`, which Potency is on record?
The Potency was “inactive”.

With `Cn1cc[nH]c1=S` as the molecule, how does the Potency read?
Its Potency is “inactive”.

How did the Potency turn out when `CC12CCC(CC1)C(C)(C)O2` was run?
Its Potency is “inactive”.

Which Potency does the source give for `COC(=O)[C@H]1[C@H]2C[C@@H]3c4[nH]c5cc(OC)ccc5c4CCN3C[C@H]2C[C@@H](OC(=O)COc2ccc(OC)cc2)[C@@H]1OC` here?
The Potency was “inactive”.

How did the Potency turn out when `CC1(C)S[C@@H]2[C@H](NC(=O)Cc3ccccc3)C(=O)N2[C@H]1C(=O)O` (tested in a mixture with another compound) was run?
Its Potency is “inactive”.

With `CO/N=C(\C(=O)N[C@@H]1C(=O)N2C(C(=O)O)=C(CSc3nc(=O)c(O)nn3C)CS[C@H]12)c1csc(N)n1` as the molecule, how does the Potency read?
The Potency was “inactive”.

How did the Potency turn out when `CCCCCCCCCCCCCCCCCCOCC(O)CO` (centres undefined) was run?
The Potency was “inactive”.

Which Potency does the source give for `CC(C)(C)C(=O)NCCCC(=O)O` here?
The Potency was “inactive”.

For `CCCCCCCCCCCCOS(=O)(=O)O`, which Potency is on record?
The Potency was “inactive”.

`CCCc1c(OCCCCc2nn[nH]n2)ccc(C(C)=O)c1O` was tested. Which Potency did it give?
Its Potency is “inactive”.

With `O=C1c2c(O)cccc2Cc2cccc(O)c21` as the molecule, how does the Potency read?
The Potency was “inactive”.

Which Potency does the source give for `CCN(CC)CCNC(C(=O)OCCC(C)C)c1ccccc1` (centres undefined) here?
The Potency was “inactive”.

How did the Potency turn out when `Oc1cn2c(n1)Nc1ccc(Cl)c(Cl)c1C2` was run?
The Potency was “inactive”.

Which Potency does the source give for `CCCOC(=O)c1ccccc1` here?
The Potency was “inactive”.

How did the activity change, negative = inhibition turn out when `O=c1[nH]c(=O)c2[nH]c(=O)[nH]c2[nH]1` was run?
Its activity change, negative = inhibition is -2.36% [at 6.83 µM].

Which Potency does the source give for `Cc1c(Cl)cccc1Nc1ccccc1C(=O)O` here?
The Potency was “inactive”.

Which Potency does the source give for `CC1(C)[C@@H]2CC[C@@]1(C)C(=O)C2` here?
The Potency was “inactive”.

For `C[C@H](N)[C@H](O)c1cccc(O)c1`, which Potency is on record?
Its Potency is “inactive”.

How did the Potency turn out when `COc1cc(C(=O)N2CCOCC2)cc(OC)c1OC` was run?
The Potency was “inactive”.

Which Potency does the source give for `CN(C)CCN(Cc1ccccc1)c1ccccn1` here?
The Potency was “inactive”.

`CC(=O)Oc1c(C)c(C)c2c(c1C)CC[C@@](C)(CCC[C@H](C)CCC[C@H](C)CCCC(C)C)O2` was tested. Which Potency did it give?
The Potency was “inactive”.

`CCC(=O)c1ccc(O)cc1` was tested. Which Potency did it give?
The Potency was “inactive”.

`NCC(=O)CCC(=O)O` was tested. Which Potency did it give?
The Potency was “inactive”.

With `C[C@@H]1CCN(C(=O)[C@H](CCCN=C(N)N)NS(=O)(=O)c2cccc3c2NC[C@H](C)C3)[C@@H](C(=O)O)C1` as the molecule, how does the Potency read?
Its Potency is “inactive”.

`CC1(C)OC(=O)NC1=O` was tested. Which Potency did it give?
The Potency was “inactive”.

Which Potency does the source give for `CC1=C(C/C=C(\C)CCC[C@H](C)CCC[C@H](C)CCCC(C)C)C(=O)c2ccccc2C1=O` here?
The Potency was “inactive”.

Which Potency does the source give for `NS(=O)(=O)c1cc2c(cc1C(F)(F)F)NC(Cc1ccccc1)NS2(=O)=O` (centres undefined) here?
The Potency was “inactive”.

`Nc1ccc(S(=O)(=O)Nc2ccccc2)cc1` was tested. Which Potency did it give?
Its Potency is “inactive”.

How did the Potency turn out when `CN1CCCCC1CCN1c2ccccc2Sc2ccc(S(C)=O)cc21` (centres undefined) was run?
Its Potency is “inactive”.

For `O=C1O[C@H](CO)[C@@H](O)[C@H](O)[C@H]1O`, which Potency is on record?
The Potency was “inactive”.

For `CCCCC(CC)COC(=O)c1ccccc1O` (centres undefined), which Potency is on record?
The Potency was “inactive”.
